The values below come from PubChem BioAssay AID743255 (National Center for Advancing Translational Sciences (NCATS), 2014).

SMILES strings stand for the structures. Screen size: about 390,000 compounds; about 910 (0.23%) were called active. Another 5% or so got no clear call; they are omitted. The call rests on the fitted dose curve; in most records, active means well fitted inhibition curve with a large enough effect; inconclusive means small, poorly fitted or top-dose-only effect; inactive means no such curve, though single readings can be large or run the other way. The entries come from a sample that favours actives as a whole. A call without a number means that no potency is given here.
Potency means the concentration at half of the fitted maximal effect.

Sequence of Ubiquitin carboxyl-terminal hydrolase 1 (Homo sapiens) (O94782 whole entry, looked up): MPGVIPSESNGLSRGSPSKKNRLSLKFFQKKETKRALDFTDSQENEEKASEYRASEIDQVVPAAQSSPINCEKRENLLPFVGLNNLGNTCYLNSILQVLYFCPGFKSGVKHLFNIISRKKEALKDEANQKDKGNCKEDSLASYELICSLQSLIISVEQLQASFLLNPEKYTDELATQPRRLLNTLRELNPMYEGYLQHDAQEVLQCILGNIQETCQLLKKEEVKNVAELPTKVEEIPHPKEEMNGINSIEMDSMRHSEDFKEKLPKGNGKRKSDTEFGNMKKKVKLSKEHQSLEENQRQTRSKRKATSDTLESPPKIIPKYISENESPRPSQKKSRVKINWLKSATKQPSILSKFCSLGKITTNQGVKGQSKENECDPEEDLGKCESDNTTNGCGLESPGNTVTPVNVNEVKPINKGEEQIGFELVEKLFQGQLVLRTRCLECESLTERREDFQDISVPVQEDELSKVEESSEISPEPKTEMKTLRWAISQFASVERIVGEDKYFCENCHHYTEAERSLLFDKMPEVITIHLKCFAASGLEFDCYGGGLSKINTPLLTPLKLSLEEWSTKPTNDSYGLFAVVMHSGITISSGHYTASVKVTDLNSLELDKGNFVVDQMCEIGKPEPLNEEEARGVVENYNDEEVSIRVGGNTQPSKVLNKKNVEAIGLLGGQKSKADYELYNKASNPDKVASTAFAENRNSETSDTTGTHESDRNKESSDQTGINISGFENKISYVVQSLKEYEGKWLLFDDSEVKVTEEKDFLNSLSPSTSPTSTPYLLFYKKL

For this test, the target named is Ubiquitin carboxyl-terminal hydrolase 1 (Homo sapiens) (UniProt O94782). The experiment in a line: Inhibitors of USP1/UAF1: Primary Screen. Further: nearly all actives have a fitted effect of over 60% in size. The note with it: recombinant USP1/UAF1, Ub-Rhodamine cleavage fluorescence; series mostly up to 57.1 µM. The text has this:
Deubiquitinating enzymes (DUBs) are a class of enzymes that can cleave isopeptide bond formed between the C-terminal carboxylate of ubiquitin and a lysine side-chain amino group on the target protein. Among them, ubiquitin specific proteases (USPs) constitute the largest DUB family. Human USPs are emerging as promising targets for pharmacological intervention because of their connection to a number of human diseases, including prostate, colon and breast cancer (1, 2), pediatric acute lymphoblastic leukemia (3), and familial cylindromatosis (4). The advantage of inhibiting USPs lies in the potential specificity of therapeutic intervention that can lead to better efficacy and reduce nonspecific side effects. In a collaboration between the University of Delaware and the NIH Chemical Genomics Center, a high-throughput screen assay was developed to screen for USP1/UAF1 inhibitors. This miniaturized assay has a fluorescent read-out and is used to screen the NIH Molecular Libraries Small Molecule Repository (MLSMR) in order to identify a small molecule that inhibits USP1. NIH Chemical Genomics Center [NCGC] NIH Molecular Libraries Probe Centers Network [MLPCN] MLPCN Grant: DA030552 Assay Submitter (PI): Zhihao Zhuang, University of Delaware 1. Priolo, C., et al. (2006) The isopeptidase USP2a protects human prostate cancer from apoptosis. Cancer Res 66, 8625-8632 2. Popov, N., et al. (2007) The ubiquitin-specific protease USP28 is required for MYC stability. Nat Cell Biol 9, 765-774 3. De Pitta, C., et al. (2005) A leukemia-enriched cDNA microarray platform identifies new transcripts with relevance to the biology of pediatric acute lymphoblastic leukemia. Haematologica 90, 890-898 4. Kovalenko, A., et al. (2003) The tumour suppressor CYLD negatively regulates NF-kappaB signalling by deubiquitination. Nature 424, 801-805
3 microliters of reagents (buffer in columns 3 and 4 as negative control and 1nM USP1/UAF1 complex in columns 1, 2, and 5-48) are dispensed into Greiner black solid bottom 1536-well assay plates. Compounds are then transferred via Kalypsys pin tool equipped with 1536-pin array (10nl slotted pins, V&P Scientific, San Diego, CA). Following an incubation step of 15 min at room temperature, 1ul of Ub-Rho substrate (150nM final concentration) is added to initiate the reaction. The plates are immediately centrifuged at 1000 rpm for 15 seconds, and subsequently transferred to a ViewLux high-throughput CCD imager (PerkinElmer) wherein kinetic measurements of fluorescence are acquired using 480 nm excitation/540 nm emission filter set (6 reads every 60 seconds, see Table 1). All reagents are diluted in an assay buffer consisting of 50mM HEPES (pH 7.8), 0.5mM EDTA, 0.1 mg/ml BSA, 1mM TCEP, and 0.01% Tween-20.
For the molecule `CC(=O)Nc1cc(C(=O)NCc2ccc(F)cc2Cl)ccc1Sc1ccc(Cl)cc1`, the Potency result is “inactive”.
Under `COc1ccc(NS(=O)(=O)c2ccc(N3CCOCC3)c(NC(=O)c3ccccc3Br)c2)cc1` stands “inactive”; under `C#CCOCCOCCOCCNc1nc(N2CCN(C(=O)CCCCCCCCCCNC(=O)[C@H]([C@@H](C)CC)n3cc(CCCCN=C(N)N)nn3)CC2)nc(N2CCN(C(=O)CCCCCCCCCCNC(=O)[C@H](CO)n3cc(CCCSC)nn3)CC2)n1`, 28.2 µM (active).
Consider `CCc1ccccc1OCCSc1nc(-c2cccs2)nc2cc(=O)[nH]n12`, for which the Potency entry was “inactive”.
Under `CCCN(CCC)c1nc2c(C)cccn2c(=O)c1/C=C1/SC(=S)N(Cc2ccco2)C1=O` stands “inactive”.
Under `Cc1cc(C)nc(NS(=O)(=O)c2ccc(NC(=O)c3cc(=O)c4ccc(C)c(C)c4o3)cc2)n1` stands “inactive”.
Regarding `Cc1ccc(CNC(=O)CSc2c3c(nc4cc(Cl)ccc24)CCCC3)cc1`, the Potency result was “inactive”.
Consider `Cc1ccc(-c2nn(-c3ccccc3)cc2/C=C2\SC(=S)N(CCCCCC(=O)O)C2=O)o1`, for which the Potency was 7.08 µM (active).
Under `CCSc1nnc(NC(=O)c2cc(=O)c3cc(C)c(C)cc3o2)s1` stands “inactive”; under `CCOc1ccc(OCC)c(NC(=O)c2cc(C)nc3c2c(C)nn3-c2cccc(Cl)c2C)c1`, “inactive”; under `CCN(c1ncnc2c1cnn2-c1ccc(C)cc1)C1CCCCC1`, “inactive”.
The same measure for `Cc1ccc2cccc(NC(=O)c3ccc(OC(C)C)cc3)c2n1`: “inactive”; for `COCCN(CCOC)S(=O)(=O)c1ccc(C(=O)Nc2nc3c(s2)CCc2ccccc2-3)cc1`: “inactive”.
For `COc1ccc(NC(=O)C2CCN(c3ccc(Sc4ccc(C)cc4)nn3)CC2)c(OC)c1`, the Potency result was “inactive”.
The same measure for `CCN(Cc1ccccc1)C(=O)c1cn(-c2cccc(OC)c2)c(=O)c2ccccc12`: “inactive”; for `O=C1Nc2ccc([N+](=O)[O-])cc2C1=Nc1cccc(CO)c1`: 25.1 µM (active).
Consider `CCc1ccc(NC(=O)c2cc(S(=O)(=O)N3CCCC(C)C3)cn2C)cc1` (stereo not given), for which the Potency entry is “inactive”.
Regarding `CCCN(CCC)C(=O)C1CCCN(c2ncnc3c2nc2n3CCCCC2)C1` (stereo not given), the Potency result was “inactive”.
`CCOC(=O)CNC(=O)c1cc2c(=O)n3cccc(C)c3nc2s1`: the Potency entry is “inactive”.
Take `CCN(CCCNC(=O)c1ccc(Sc2ccc(C)cc2)c(NC(C)=O)c1)c1cccc(C)c1`: the Potency result was “inactive”.
Regarding `COc1cc(OC)c(OC)cc1/C=C/c1nc2ccccc2c(=O)n1-c1ccc(Br)c(C)c1`, the Potency result is “inactive”.
Regarding `COc1ccc(CCNC(=O)c2nn(C)c3c2CSc2ccccc2-3)cc1OC`, the Potency result was “inactive”.
As for `CCOC(=O)CC1C(=O)NCCN1c1nc2c(C)cccn2c(=O)c1/C=C1\SC(=S)N(C(C)CC)C1=O` (stereo not given), the Potency was 8.91 µM (active).
Regarding `CCc1ccc(NC(=O)c2cnc3c(-c4ccccc4)c(C)nn3c2C)cc1`, the Potency entry was “inactive”.
The same measure for `CCc1nc(-c2cc(S(=O)(=O)N3CCN(c4ccc(OC)cc4)CC3)ccc2OC)no1`: “inactive”; for `CC(NC(=O)c1cc(Sc2ccc(F)cc2F)nc2ccccc12)c1ccccc1` (stereo not given): “inactive”; for `O=C(CCOc1ccccc1)N(Cc1cccnc1)c1nc2ccc(Cl)cc2s1`: “inactive”.
Take `O=C(CSc1ncc(-c2ccccc2)[nH]1)Nc1ccc(F)cc1F`: the Potency entry is “inactive”.
As for `CCOC(=O)c1ccc(Nc2cc3ccccc3c(=O)[nH]2)cc1`, the Potency is 17.8 µM (active).
In the case of `O=C(O)C(c1ccccc1)N1C(=O)/C(=C\c2ccc(-c3cccc(Cl)c3)o2)SC1=S` (stereo not given), the Potency is 35.5 µM (active).
As for `CCOC(=O)c1c(NC(C)=O)c2c3c(sc2n1Cc1c(C)cc(C)cc1C)CCCC3`, the Potency entry was “inactive”.
The same measure for `CCCCS(=O)(=O)c1oc(-c2cccs2)nc1S(=O)(=O)c1ccccc1`: “inactive”; for `O=C(CCSCc1ccccc1F)N1CCN(c2ccc(Cl)cc2)CC1`: “inactive”; for `Cc1cccc(N2CCN(C(=O)CCSCc3ccccc3F)CC2)c1C`: “inactive”.
Turning to `COc1cc(OC)c(NC(=O)c2c3c(nn2C)-c2ccccc2SC3)cc1Cl`, the Potency result was “inactive”.
In the case of `CC(=O)N(C1=C(Cl)C(=O)c2ccccc2C1=O)c1ccc(C(=O)O)cc1`, the Potency was 14.1 µM (active).
Turning to `Cc1ccc(OCC(=O)OCc2cc(=O)n3nc(C4CC4)sc3n2)cc1C`, the Potency entry is “inactive”.
For `CCOc1cc(C(=O)NCCc2csc3nc(-c4ccc(C)cc4)nn23)cc(OCC)c1OCC`, the Potency result is “inactive”.
Turning to `O=c1[nH]c2cc(Br)ccc2n2cccc12`, the Potency entry is “inactive”.
Regarding `COc1ccc(N2CCN(C(=O)CSCc3nc(-c4ccccc4Cl)oc3C)CC2)cc1`, the Potency entry is “inactive”.
The same measure for `CCCN(CCC)C(=O)Cn1c(=O)n(-c2ccc(Cl)cc2)c(=O)c2c3c(sc21)CCCCC3`: “inactive”.
As to `COc1ccc(NC(=O)c2cc3cc(C)ccc3n2C)cc1`, the Potency entry is “inactive”.
As to `COC(=O)c1ccc(NC(=O)c2cc(S(=O)(=O)N3CCC(C)CC3)cn2C)cc1`, the Potency entry is “inactive”.
The same measure for `CCC(=O)N1CCc2cc(Br)cc(S(=O)(=O)Nc3ccc(C)cc3C)c21`: “inactive”.
Consider `Cc1csc2nc(COC(=O)c3ccc(NC(=O)COc4ccccc4F)cc3)cc(=O)n12`, for which the Potency entry is “inactive”.
